Screening data: PubChem, National Center for Advancing Translational Sciences (NCATS)
This excerpt belongs to a sample that is enriched for hits.
Cruzain noTriton – cruzain (T. cruzi) inhibition without detergent | P25779 | purified cruzain, Z-FR-AMC fluorescence, no detergent | Potency, µM, inactives show max response, negative = inhibition, most hits filed as inhibitors | 2.3% of 200,000 active | AID 1476;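 also: plate controls were enzyme without inhibitor for no effect and buffer without enzyme for full effect; nearly all actives have a fitted effect of over 40% in size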
Target sequence (P25779 123-467 limits assumed): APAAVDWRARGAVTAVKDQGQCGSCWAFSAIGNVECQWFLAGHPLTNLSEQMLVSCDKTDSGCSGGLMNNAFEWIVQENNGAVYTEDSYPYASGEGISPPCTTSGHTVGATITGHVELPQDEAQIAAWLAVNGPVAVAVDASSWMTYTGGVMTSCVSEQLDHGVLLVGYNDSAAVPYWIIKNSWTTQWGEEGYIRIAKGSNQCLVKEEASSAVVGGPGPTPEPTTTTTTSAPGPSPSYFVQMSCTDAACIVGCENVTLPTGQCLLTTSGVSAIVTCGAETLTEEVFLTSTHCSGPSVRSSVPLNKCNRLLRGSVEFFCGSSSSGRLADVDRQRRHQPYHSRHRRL
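Detergent-free condition (0.00005% Triton X-100) in acetate buffer pH 5.5 with DTT. 1.5 nM enzyme and compound were pre-mixed 15 min, then 2 uM Z-FR-AMC substrate added; reaction progress from fluorescence change between first and third reads (60 s).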
NS1 inh – influenza NS1 inhibition; Potency, µM (titrated, usually from 46.1 µM), for the others: at the highest dose activity, positive = more growth; 0.4% of 270,000 active; AID 2326; calls by dose curve; also: actives are rising curves; nearly all actives have a fitted effect of over 50% in size
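OD600 was taken as the measure of yeast growth restored by compound in an NS1-expressing S. cerevisiae strain. Cells had been washed out of glucose medium and diluted 1:100 into galactose -URA medium, pH 6.0.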
Cruzain Triton – blocks cruzain activity in presence of Triton detergent; 0.43% of 200,000 active; Potency, µM, inactives show max response, negative = inhibition, usual class: inhibitors; purified cruzain, Z-FR-AMC fluorescence, 0.01% Triton;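 also: plate controls were neutral wells for no effect and buffer without enzyme for full effect; nearly all actives have a fitted effect of over 40% in size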
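Purified cruzain (1.5 nM final) was preincubated with compounds for 15 min at room temperature in 100 mM sodium acetate pH 5.5, 5 mM DTT, 0.01% Triton X-100. Reaction started with 2 uM Z-FR-AMC; AMC fluorescence change over 60 s gave activity.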
Active calls of the source: *; ? = inconclusive; . = no result shown. Unless noted, calls follow the shape of the dose curve; as a rule, active = well fitted curve in the direction sought with a large enough effect; inconclusive = small, poorly fitted or top-dose-only effect, or another doubt; inactive = no such curve, though single readings can be large; an effect the other way counts as inactive or inconclusive. Potency is read from the fitted curve at half-maximal effect.

SMILES	Cruzain noTriton	NS1 inh	Cruzain Triton
C=CCOc1cccc(/C=N/NC(=O)CN(c2cc(Cl)ccc2OC)S(=O)(=O)c2ccc(C)c([N+](=O)[O-])c2)c1	?	27.0%	-0.6%
COc1ccc(OC)c(NC(=O)c2cn(C)c(=O)c3cc(OC)c(OC)cc23)c1	?	-15.6%	-10.2%
CC(=O)Oc1oc(-c2ccccc2)nc1C=Nc1ccccc1	25.1µM*	-39.2%	25.1µM*
Cc1ccc(Cc2cnc(NC(=O)/C(C#N)=C/c3ccc(-c4ccc([N+](=O)[O-])cc4)o3)s2)cc1	2.51µM*	-18.3%	1.3%
COc1ccc(-c2nsc(NC(=O)c3cccc(OC)c3)n2)cc1	-0.4%	.	-7.3%
CCc1cccc(NC(=O)CSc2nc3c(c(=O)[nH]2)CCCC3)c1	25.1µM*	7.5%	-1.4%
CC(=O)c1cccc(NC(=O)c2cc(-c3ccc4c(c3)OCCO4)on2)c1	-1.5%	.	0.2%
COc1cc(C(=O)ON=C2C=C(C)C(=O)C(C)=C2)cc(OC)c1OC	?	-10.3%	3.55µM*
Cn1c(-c2ccccc2)cnc1NCc1cc(Cl)ccc1O	.	-20.5%	.
CCOC(=O)C1=C(C)Nc2sc(C(=O)c3ccc(OC)cc3)c(N)c2C1c1ccc(C(=O)OC)cc1 (stereo not given)	31.6µM*	27.5%	-3.4%
CCCc1cc(=O)oc2cc(C)c3c(-c4ccccc4)c(C)oc3c12	-5.7%	.	-3.9%
C/C(=N\NC(=O)c1ccccc1)c1c(O)n(Cc2ccccc2)c(=O)[nH]c1=O	.	-4.0%	.
O=C(Nc1ccc(S(=O)(=O)N2CCCC2)cc1)C1COc2ccccc2O1 (stereo not given)	0.5%	-65.4%	-5.1%
CC(C)NC(=O)COC(=O)CNC(=O)c1cc(Cl)cc([N+](=O)[O-])c1	7.94µM*	-1.3%	7.94µM*
O=S(=O)(c1ccc(C(F)(F)F)cc1)N1CCCN(c2ccc(C(F)(F)F)cn2)CC1	.	4.1%	.
C=CCOc1c(Br)cc(/C=C2/C(=O)ON=C2C)cc1OC	.	0.5%	.
COc1ccccc1-c1cc(C(=O)Nc2ccc(F)cc2F)no1	12.6µM*	-13.1%	1.1%
CSCCC(=O)N1CC[C@@H](N2CCN(c3ccccc3F)CC2)[C@H](O)C1	.	7.2%	.
Cc1ccc(S(=O)(=O)NCC(=O)N(CC(=O)NCc2ccco2)Cc2cccs2)cc1	-12.0%	-7.6%	1.5%
COc1ccc(Oc2ncc3nc(-c4cccs4)c(=O)n(Cc4cccc(OC)c4)c3n2)cc1	12.6µM*	.	2.4%
Cc1csc(N2CCN(c3cc4c(cc3Cl)nc(-c3ccncc3)n4CCCN3CCCC3)CC2)n1	.	-1.7%	.
O=c1cc(CN2CCN(c3ccccc3F)CC2)c2cc(O)c(-c3ccccc3)cc2o1	7.94µM*	12.7%	-3.5%
OCCCc1nc2ccccc2n1CCCCOc1ccccc1	-1.4%	-8.2%	-5.0%
CCn1c(NC(=S)Nc2ccccc2)nc2ccccc21	25.1µM*	-15.8%	-2.4%
C[C@@]12C(=O)N(CC3CC3)CC(=O)N1[C@H](/C=C/c1ccccc1)[C@@H]1C(=O)N(c3ccccc3)C(=O)[C@@H]12	.	19.0%	.
SMILES	Cruzain noTriton	NS1 inh	Cruzain Triton
Cc1cc2oc(=O)cc(-c3ccccc3)c2c(C)c1-c1ccc(N(C)C)cc1	14.1µM*	.	0.9%
COc1cccc(-n2c(-c3ccco3)nc3c(cnn3-c3ccccc3C)c2=O)c1	3.0%	.	-11.3%
CN(C)c1nccc(Nc2ccccc2)c1C#N	0.0%	-8.0%	1.6%
COC(=O)Cn1c(CN(C)Cc2ccccc2)nc2c1c(=O)n(C)c(=O)n2C	.	-4.6%	.
CCOc1ccccc1NC(=O)CSc1nccn1-c1ccc(Cl)cc1	11.1%	.	-3.2%
Nc1cc2c(cc1O)CCCC2	.	3.5%	.
O=C(CNC(=O)c1cccs1)OCC(=O)c1ccc2ccccc2c1	-18.1%	-12.9%	?
CCOC(=O)c1ccc(-c2ccc(C3Nc4ccccc4C(=O)N3O)o2)cc1 (stereo not given)	?	-28.6%	-15.0%
CCOc1ccc(-c2cc3nc(C4CCN(C(=O)OC(C)(C)C)CC4)c(C(=O)Nc4cccc(Cl)c4C)cn3n2)cc1	7.94µM*	.	-5.3%
O=c1cc(O)n(-c2ccc(Cl)cc2)c(=S)[nH]1	9.4%	24.7%	-3.3%
Cn1c(=O)c(-c2cccs2)nc2cnc(N3CCOCC3)nc21	8.2%	.	5.6%
Cn1c(SCC(=O)Nc2cccc(Br)c2)nnc1-c1cc2ccccc2o1	12.6µM*	0.8%	0.7%
Cc1nn(-c2ccccc2)c(N2CCCC2)c1/C=C1\N=C(c2ccccc2)OC1=O	0.794µM*	4.2%	1.58µM*
O=C(c1ccccc1)n1c(=S)nc2ccccn21	-7.2%	-13.5%	-3.7%
COc1ccc(Cl)cc1NC(=O)CSc1nc2c([nH]c3ccccc32)c(=O)n1-c1ccccc1	-3.0%	.	-2.4%
COc1ccc(/C=C/c2nnc(NC(=O)COc3cccc(C)c3)s2)cc1	12.6µM*	12.4%	1.6%
Cc1ccc(S(=O)(=O)N(C(=O)c2ccncc2)c2ccc3oc4c(c3c2)CCCC4)cc1[N+](=O)[O-]	12.6µM*	?	0.6%
COc1ccc(NC(=O)c2cc(C)nc3ccccc23)cc1S(=O)(=O)Nc1ccccc1Cl	?	-2.9%	-6.9%
COc1ccccc1-c1c(C)oc2c(CN3CCCC(C)C3)c(O)ccc2c1=O (stereo not given)	.	-1.6%	.
COc1cc(/C=N/NC(=O)c2cccc([N+](=O)[O-])c2)ccc1OCc1ccccc1	29.4%	17.5%	-13.6%
O=C(c1ccc2nc(-c3ccco3)c(-c3ccco3)nc2c1)N1CCN(c2ccccc2)CC1	-2.3%	8.1%	?
Cc1cc2oc(=O)cc(-c3ccccc3)c2c(C)c1-c1ccc(C(F)(F)F)cc1	?	.	-8.2%
CCOC(=O)CSc1ncccn1	.	-1.8%	.
CCOC(=O)c1ccc(-c2c(C)cc3oc(=O)cc(-c4ccccc4)c3c2C)cc1	4.47µM*	.	2.8%
C=CCn1c(SCC(=O)Nc2sc3c(c2C#N)CCC3)nnc1C1COc2ccccc2O1 (stereo not given)	31.6µM*	?	-2.0%
SMILES	Cruzain noTriton	NS1 inh	Cruzain Triton
COc1ccc(NC(=O)C(NC(=O)/C=C\c2ccc3c(c2)OCO3)c2ccc(C)cc2)cc1 (stereo not given)	?	.	-5.4%
COc1cccc(C(=O)Nc2nc(-c3ccc(Br)cc3)ns2)c1	25.1µM*	.	-2.0%
Oc1ccc(Br)cc1-c1cc(-c2ccccc2)n[nH]1	-15.3%	-17.4%	-14.1%
C=CCCC(=O)Nc1nc(C)c(-c2csc(Nc3ccccc3OC)n2)s1	?	1.2%	-9.2%
NC(=O)c1sc2nc(-c3cccs3)ccc2c1N	.	1.4%	.
O=C(COC(=O)CNC(=O)c1ccc(Cl)c([N+](=O)[O-])c1)NC(=O)c1ccccc1	.	7.8%	.
O=C(CSc1nc2ccccc2c(=O)n1-c1ccc(Cl)cc1)N/N=C/C=C/c1ccccc1[N+](=O)[O-]	10µM*	?	-2.9%
Cc1ccc(-c2cc(C(=O)OCC(=O)Nc3ncc(C(F)(F)F)cc3Cl)c3ccccc3n2)cc1	?	0.4%	-2.8%
Clc1ccccc1Cn1nnc2c(N3CCCC3)ncnc21	-15.2%	-52.5%	-5.4%
O=[N+]([O-])c1ccc(S(=O)(=O)N2CCn3cccc3C2c2ccc(Br)cc2)cc1 (stereo not given)	?	.	-2.9%
Cc1cccc(OCc2nc(-c3ccc(-n4cccc4)cc3)no2)c1	20µM*	5.9%	2.1%
CCOc1ccc(/C=C/C(=O)Nc2ccc(C(N)=O)cc2)cc1OC	-2.7%	18.7%	-5.1%
CC(C)(C)OC(=O)NCCC(=O)N/N=C/c1ccc2ncccc2c1	.	-5.6%	.
Cc1onc(-c2ccccc2Cl)c1C(=O)NCc1nc(-c2ccc(C(F)(F)F)cc2)no1	.	2.7%	.
